Compound activity as filed in PubChem BioAssay.
This is a sample that favours compounds with a hit; in the whole collection about 3.7% have one here.
BoNT F protease: BoNT/F light chain protease inhibitors, primary screen, biochemical, flow cytometry, MLPCN library; Multiplex microsphere protease cleavage assay; 360,000 tested, 0.22% active; inhibition, % at 10 µM; Botulinum neurotoxin type F light chain protease (Clostridium botulinum); AID 588497, 2011; in the data active means inhibition above about 35%, passing the limit was not always enough; inconclusive means no clear call, values can overlap the other calls
Anthrax LF prot: Bacillus anthracis LF protease inhibitors, primary screen, biochemical, multiplex microsphere, MLPCN library | Lethal factor (Bacillus anthracis), P15917 | multiplex microsphere protease cleavage assay | inhibition, % at 10 µM | 360,000 tested, 0.12% active | AID 588501, 2011
Target sequence (P15917 whole entry, looked up): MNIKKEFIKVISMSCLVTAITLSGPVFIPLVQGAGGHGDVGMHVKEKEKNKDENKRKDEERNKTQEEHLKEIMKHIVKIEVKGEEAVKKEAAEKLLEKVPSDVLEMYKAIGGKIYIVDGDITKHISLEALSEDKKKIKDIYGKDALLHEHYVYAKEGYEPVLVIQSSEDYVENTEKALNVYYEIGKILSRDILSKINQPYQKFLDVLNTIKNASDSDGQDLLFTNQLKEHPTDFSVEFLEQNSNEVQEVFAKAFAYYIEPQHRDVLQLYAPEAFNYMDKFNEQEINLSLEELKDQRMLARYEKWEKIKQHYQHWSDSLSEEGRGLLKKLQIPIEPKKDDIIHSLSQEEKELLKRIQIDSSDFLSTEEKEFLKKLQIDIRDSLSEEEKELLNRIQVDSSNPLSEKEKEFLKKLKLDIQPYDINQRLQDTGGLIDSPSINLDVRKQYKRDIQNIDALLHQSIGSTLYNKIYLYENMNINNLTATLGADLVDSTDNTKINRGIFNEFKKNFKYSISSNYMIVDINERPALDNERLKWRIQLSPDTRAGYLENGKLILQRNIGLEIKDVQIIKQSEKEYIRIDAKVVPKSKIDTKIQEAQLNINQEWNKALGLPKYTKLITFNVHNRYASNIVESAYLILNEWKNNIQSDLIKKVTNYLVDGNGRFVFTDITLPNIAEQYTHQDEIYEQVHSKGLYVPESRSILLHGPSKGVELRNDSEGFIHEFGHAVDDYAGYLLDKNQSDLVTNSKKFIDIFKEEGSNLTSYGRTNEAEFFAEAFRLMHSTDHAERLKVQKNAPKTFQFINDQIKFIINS
BoNT A protease: BoNT/A light chain protease inhibitors, primary screen, biochemical, flow cytometry, MLPCN library. multiplex microsphere protease substrate cleavage. inhibition, % at 10 µM. 360,000 tested, 0.17% active. AID 588499, 2011
Vc quorum ag: inducers of Vibrio cholerae quorum light production without autoinducers, primary screen, BH1578 luxS cqsA deficient, single point; activation, % at 18.7 µM; 350,000 tested, 0.16% active; V. cholerae BH1578 lux reporter, luminescence, 6 h; in the data active means activation mostly above about 9.7%, no sharp cut-off; inconclusive means no clear call, values can overlap the other calls; inactive means mostly below about 3.7%
BJeLR lethal: MLPCN primary cell-based screen for lethality selective to Ras in HRASV12 cells. BJeLR (HRASV12) viability, CellTiter-Glo ATP luminescence, 48 h. inhibition, % (concentration not given with the values). 300,000 tested, 0.17% active; in the data active means inhibition above about 50%; inconclusive means no clear call, values can overlap the other calls
Autofluor counter: counter-screen for toxin protease inhibitors: compound fluorescence. compound autofluorescence counterscreen, microsphere flow cytometry; active compounds read high. fluorescence intensity (concentration not given with the values). 360,000 tested, 3.1% active. AID 624483; in the data active means fluorescence intensity above about 16000; inconclusive means no clear call, values can overlap the other calls
Numbers stand for hits; 0 = inactive; ? = inconclusive; - = not tested or not shown; ! = repeats disagree. Unless noted, no stated cut-off is given here; in the data, active means inhibition above about 30%; inconclusive means no clear call, values can overlap the other calls; inactive means below that.

SMILES	BoNT F protease	Anthrax LF prot	BoNT A protease	Vc quorum ag	BJeLR lethal	Autofluor counter
CCOC(=O)c1cnc(-n2nc(C)cc2C)nc1NCCO	0	0	0	0	0	22604
CC1=CC(=C2C(=O)c3ccccc3C2=O)C=C(C)N1C	0	0	0	0	0	0
Cc1c(N=Cc2cc3c(cc2Cl)OCO3)c(=O)n(-c2ccccc2)n1C	0	0	0	0	0	23177
COc1cccc(/C=N/n2c(N)nc3ccccc32)c1OC	0	0	0	0	0	0
COCCOC(=O)c1c(C)n(C)c2ccc(OC(=O)N(C)C)cc12	0	0	0	0	0	22829
COc1cc(C(=O)Nc2ccc3c(c2)OCCO3)c(-n2cnnn2)cc1OC	0	0	0	0	0	22353
O=c1oc2ccccc2cc1-c1csc(Cc2nc(-c3ccc(Br)cc3)cs2)n1	0	0	?	0	0	16508
CSc1nnc(CCCCCNC(=O)OC(C)(C)C)o1	?	0	0	0	0	0
C[C@@H]1CN([C@H](C)CO)C(=O)c2c(c3ccccc3n2C)-c2ccccc2CO[C@H]1CN(C)Cc1ccc(Oc2ccccc2)cc1	0	0	0	0	-	0
Cc1ccc(-c2nn(-c3cc(Cl)ccc3[N+](=O)[O-])c(=O)c3ccccc23)cc1	0	0	0	0	0	24146
CN1OC[C@@H]2CN(S(=O)(=O)c3cccc4ccccc34)[C@H](c3ccc(-c4cccnc4)cc3)C[C@@H]21	0	0	0	0	-	0
COc1ccc(C)cc1N(CC(=O)N1CCCC1)S(C)(=O)=O	0	0	0	0	0	0
COc1ccc(C)cc1NC(=O)c1cc2ccccc2o1	0	0	?	0	0	23609
CCn1c(NC(=O)c2ccc(COc3ccc(C)cc3[N+](=O)[O-])o2)nc2ccccc21	0	0	0	0	0	22323
Cc1cccc(C)c1-n1nnnc1C1(C)CCC(=O)N1CC(F)(F)F (configuration not stated)	0	0	0	-	-	0
Cc1cccc(OC(C)C(=O)Nc2ccccc2C(=O)N2CCCCC2)c1 (configuration not stated)	0	0	0	0	0	?
COc1ccc(NC(=O)c2oc3ccccc3c2NC(=O)C2CC2)c(OC)c1	0	0	0	0	0	0
CCOC(=O)c1nn(C)c2[nH]c(=O)n(C)c(=O)c12	0	0	0	0	-	0
COCCCN=C1NN=C(c2cc(C)n(Cc3ccco3)c2C)CS1	0	0	0	0	60.5	0
CC(C)Oc1ccc(C(=O)O)cc1	0	0	0	0	0	0
N#Cc1ccc2ccn(CC(=O)NC3CCCCC3)c2c1	0	0	0	0	0	16380
CCCCN(C(=O)NC(=O)Nc1ccccc1OCC)S(C)(=O)=O	0	0	0	38	0	0
Cn1cccc1/C=C(\C#N)C(N)=S	-	-	-	0	0	-
Cc1ccc(S(=O)(=O)NC(=O)C2(C)CCN2C(=O)C2(c3ccc(Cl)cc3)CCC2)nc1 (configuration not stated)	0	0	0	0	-	0
CCCn1nnnc1NCc1cccc(Cl)c1	0	0	0	0	0	0
SMILES	BoNT F protease	Anthrax LF prot	BoNT A protease	Vc quorum ag	BJeLR lethal	Autofluor counter
O=C(Oc1ccc(N(Cc2cccs2)C2=NS(=O)(=O)c3ccccc32)cc1)c1ccccc1	0	0	?	0	0	23485
COc1ccc(C2C(=O)N(CCc3ccccc3)CC(=O)N2C2CCCCC2)cc1 (configuration not stated)	0	0	0	0	0	25113
CC(C)C(NC(=O)c1cccs1)c1nnc(SCC(=O)Nc2nccs2)n1C (configuration not stated)	0	0	0	0	0	21406
CN(C)c1ccc(-c2ccnc3c2CC(C)(C(=O)NCC2CC2)O3)cc1 (configuration not stated)	0	0	0	0	-	0
COc1ccc(-c2cc(-c3n[nH]c(=S)n3-c3cccc4ccccc34)[nH]n2)cc1	0	0	0	0	0	0
O=C1C2CC=CCC2C(=O)N1c1ccc(OCC(O)Cn2nnc3ccccc32)cc1 (configuration not stated)	0	0	0	0	0	25583
CC[C@]12C(=O)N(C)C[C@H]([C@@H]3C(=O)N(C)C(=O)[C@@H]31)N2C(=O)c1ccc(C)cc1	0	0	0	0	-	0
O=C(NCCN1CCOCC1)c1cc2sccc2n1Cc1ccc(F)cc1	0	0	0	0	0	0
